Experimental data taken from PubChem BioAssay AID687031 (Broad Institute, 2013).
Hit rate of the full screen: of about 1,400 compounds, about 50 (4%) were called active.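 How the source made its calls: active means fitted curve reaches 30% CPE protection at or below the top valid dose, with every test run called active; inconclusive means test runs disagree, some active and some not; inactive means every test run inactive, including effects in the wrong direction.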 Only a sample is shown. Entries with a potency or affinity are not part of this list.

Experiment: antiviral rescue of DENV2-infected BHK-21 cells – cell-based, ATP luminescence, cherry-pick, dose response (AID 687031);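 further: 0% = infected DMSO wells and 100% = uninfected cell wells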
Conditions: BHK-21 DENV2 CPE protection, 5 d; series mostly up to 19.5 µM; CPE protection (higher = active): at the top concentration

CPE protection (higher = active), inactive:
CS(=O)(=O)N1[C@@H]2CNC[C@H]1C2c1ccc(-c2ccccc2)cc1 (some centres not stated) 1.08%
COc1cccc(-c2ccc3c(c2)[C@H]2[C@H](CCN2S(=O)(=O)c2cn(C)cn2)[C@@H](CO)N3)c1 -4.08%
Cc1ccccc1-c1ccc(C2[C@@H]3CN(C(=O)Cc4ccncc4)C[C@H]2N3)cc1 (some centres not stated) -5.08% [at 21 µM]
COc1cccc(NC(=O)N2[C@@H]3CNC[C@H]2C3c2ccc(-c3ccccc3)cc2)c1 (some centres not stated) -7.29% [at 21 µM]
C[C@@H]1CN([C@H](C)CO)C(=O)c2cccc(NC(=O)Nc3ccc4c(c3)OCO4)c2O[C@H]1CN(C)C(=O)Nc1ccccc1 -7.43%
CCOC(=O)CC[C@H](NC(=O)Cn1cnc2c(OCc3ccccc3)ncnc21)C(=O)OCC -6.24%
COc1ccc(C(CNC(=O)COc2cc(C)ccc2Cl)N2CCCCC2)cc1 (configuration not stated) -7.55%
COc1ccc2o/c(=N\O)c(C(=O)Nc3ccc(C)cc3)cc2c1 21.5%
COc1cc(S(=O)(=O)NCc2ccncc2)c(OC)cc1Br -11.7%
CO[C@@H]1CN(C)C(=O)c2ccc(NC(=O)CC(F)(F)F)cc2OC[C@H](C)N(C(C)=O)C[C@@H]1C 9.73%
O=C1Nc2ccccc2SC1c1ccccc1 (configuration not stated) 22.8%
O=C1Nc2ccccc2C(=O)N(C2CCCC2)C1C(=O)NC1CC1 (configuration not stated) -7.26%
C[C@@H]1CN([C@H](C)CO)C(=O)c2cc(N(C)C)ccc2O[C@@H](C)CCCCO[C@@H]1CN(C)C(=O)CCC(F)(F)F 6.42%
Cc1nccn1CC(O)COc1ccc(Cl)cc1Cl (configuration not stated) -6.74%
OC(COc1ccc(Cl)cc1Cl)Cn1ccnc1 (configuration not stated) 2.84%
CCC(C(=O)Nc1c(C)cccc1C)n1c(-c2ccc(=O)[nH]c2)nc2ccccc21 (configuration not stated) 6.71%
O=C(NCc1ccc2c(c1)OCO2)C(=O)NCC1OCCCN1S(=O)(=O)c1ccccc1 (configuration not stated) -15.4%
Cc1ccc(C(=O)NCC(=O)Nc2ccc(S(=O)(=O)Nc3cc(C)nc(C)n3)cc2)cc1 -0.439%
O=C(C[C@H]1CC[C@@H]2[C@H](COC[C@H](O)CN2C(=O)Cc2ccccc2)O1)NC1CCCC1 2.96% [at 21 µM]
Cc1ccc(S(=O)(=O)Nc2cccc(C(=O)NCCCn3ccnc3)c2)cc1F -1.15%
CCOC(=O)N1CCC(NC(=O)c2cccc3c2C(=O)N(CCOC)C3)CC1 8.32%
CCOC(=O)N1CCC(NS(=O)(=O)c2ccc(C#N)cc2)CC1 -10.4%
CC(C)OC(=O)c1ccc(NCc2cc(O)ccc2O)cc1 -7.2%
CCOC(=O)N1C=CC=C[C@@H]2[C@@H](N3C(=O)c4ccccc4C3=O)C(=O)N21 -9.2%
COc1ccc(C2CC(c3cccs3)=NN2C(=O)CCC(=O)O)cc1OC (configuration not stated) -2.94%
COc1ccc(NC(=O)Nc2cccc3c2O[C@H](CN(C)C(=O)Nc2ccc(OC)cc2)[C@@H](C)CN([C@@H](C)CO)C3=O)cc1 -19.9%
Cc1cccnc1 -1.59%
Cc1ccccc1NS(=O)(=O)c1ccc(S(=O)(=O)N2CCCC2)cc1 2.34%
CC(=O)N1c2ccc(S(=O)(=O)NCCC(=O)N3CCCC(C)C3)cc2CC1C (configuration not stated) -15.9%
CCOc1ccc(C(=O)Nc2ccc(CN3CCOCC3)cc2)cc1Cl 2.94%
Cc1ccc(NC(=O)C2CCCCC2)cc1C 14.2%
Brc1ccc(OCc2nnc(SCC3CCCCC3)o2)cc1 1.56%
N#CCSc1ccccc1NC(=O)CN1C(=O)C(=O)N(Cc2ccccc2)C1=O -15.2%
COc1ccccc1N1CCN(S(=O)(=O)CCNC(=O)CCc2ccccc2)CC1 5.74%
COCCNC(=O)CCC1CCN(Cc2ccc(-c3ccccc3)cc2)CC1 -10.3%
C[C@@H]1CN([C@H](C)CO)C(=O)Cc2cc(NC(=O)CCCCCC(=O)Nc3ccccc3N)ccc2O[C@@H]1CN(C)Cc1ccc(Cl)c(Cl)c1 -2.74%
CCc1nc2c(OCCc3cccc(OC)c3)cccn2c1N(C)C(=O)c1ccc(C)cc1 3.2%
CCCN1[C@H](C(=O)OC)[C@@H](CO)[C@@H]2Cn3c(ccc(C4=CCCC4)c3=O)[C@@H]21 8.66%
CN1[C@@H]2Cn3c(ccc(C4=CCCC4)c3=O)[C@H]1[C@@H](C(=O)N1CCCCC1)[C@@H]2CO 21.2%
O=C(Nc1ccc2c(c1)OCCO2)c1cccc(C(=O)Nc2ccc3c(c2)OCCO3)c1 16.2%
O=C(COC(=O)CNC(=O)c1ccc(Cl)cc1)Nc1ncc(C(F)(F)F)cc1Cl 9.18%
CC1CC(C)CN(C(=O)COC(=O)c2nccnc2N)C1 (configuration not stated) 8.89%
Cc1ccccc1OCC(=O)OCC(=O)NCCNC(=O)COC(=O)COc1ccccc1C 7.36%
O=C(COc1ccc(-c2nnco2)cc1)NCc1ccccc1Cl -5.13%
Cc1ccccc1S(=O)(=O)N1[C@H](C#N)[C@H](c2ccccc2)[C@@H]1CO 7.31% [at 21 µM]
CN1C(=O)c2cc(NC(=O)NC3CCCC3)ccc2OC[C@H]2O[C@@H](CC(=O)NCC3CC3)CC[C@@H]21 -8.11% [at 23.5 µM]
Cc1ccccc1-c1cnc(C(O)c2cccc(C)c2C)[nH]1 (configuration not stated) 8.04%
CC(C)c1ccc(S(=O)(=O)N2CCN(C(=O)n3ccnc3)CC2)cc1 3.32%
CC(=O)Nc1cc(-c2ccc(C(=O)NC3CC3)cc2)cn2c(-c3cccc(C(F)(F)F)c3)cnc12 -8.05%
Cc1ccc(NC(=O)C2(c3cccs3)CCOCC2)cc1C 16.6%
COc1ccc(C(CNC(=O)CCNC(=O)c2ccc(Br)cc2)N2CCOCC2)cc1 (configuration not stated) 10.9%
Cc1ccccc1-c1csc(C(C)(O)c2ccccc2)n1 (configuration not stated) 16.6%
O=C(c1ccncc1)N1CCCC(N2CCN(c3cccc(C(F)(F)F)c3)CC2)C1 (configuration not stated) 22.6%
O=C(c1cc(C2CC2)on1)N1CCCC(N2CCN(c3cccc(C(F)(F)F)c3)CC2)C1 (configuration not stated) 8.43%
CN(CC(=O)Nc1ccc(Cl)cc1)C(=O)CCc1nc2sc3c(c2c(=O)[nH]1)CCCC3 -2.63%
CC#CCN1C(=O)N[C@@H](c2ccccc2)C(C(=O)OC)=C1C -2.29%
COC(=O)[C@@H]1[C@H](CCc2ccccc2)NC(=O)N(Cc2ccccc2)[C@@H]1C -7.83%
O=S(=O)(NN=Cc1cccc(Cl)c1)c1ccccc1 -10.2%
Cc1ccc2c(COC(=O)CNC(=O)c3ccccc3)cc(=O)oc2c1 -8.55%
COc1cc(OC)cc(C(=O)NCCC(c2ccccc2)c2ccccc2)c1 -16.4%
Cc1noc(C)c1NC(=O)Nc1ccc2c(c1)C(=O)N([C@@H](C)CO)C[C@@H](C)[C@@H](CN(C)Cc1ccccc1)OCCCC[C@@H](C)O2 18.2%
Cc1noc(C)c1NC(=O)Nc1ccc2c(c1)C(=O)N([C@@H](C)CO)C[C@@H](C)[C@@H](CN(C)C)OCCCC[C@@H](C)O2 -7.08%
C[C@@H]1CN([C@H](C)CO)C(=O)c2cc(NC(=O)c3ccccc3)ccc2O[C@@H](C)CCCCO[C@@H]1CN(C)S(=O)(=O)c1ccc(F)cc1 14.4%
C[C@@H]1CCCCO[C@@H](CN(C)S(=O)(=O)c2ccc(F)cc2)[C@@H](C)CN([C@@H](C)CO)C(=O)c2cc(NC(=O)c3ccccc3)ccc2O1 -0.86%
Cc1cnc(CNC(=O)C2CCC(=O)N(Cc3ccc(Cl)cc3)C2)[nH]1 (configuration not stated) -5.86%
ClC(CCN1CCN(Cc2ccccc2)CC1)c1ccccc1 (configuration not stated) 0.446%
Cc1cccc(N(CC(=O)NC(C)(C)C)C(=O)CNC(=O)c2cccs2)c1C -10.1%
CS(=O)(=O)N1CCc2cc(C(=O)N3CCN(c4ccccc4)CC3)ccc21 14.1%
CCOC(=O)N1CCC(NCCNC(=O)c2ccc(F)c(F)c2)CC1 -26.1%
CC1CCN(C(=O)COC(=O)c2cc3ccccc3oc2=O)CC1 29.4%
Cc1noc(C)c1NC(=O)N(C)C[C@@H]1Oc2c(NS(=O)(=O)c3ccccc3)cccc2C(=O)N([C@@H](C)CO)C[C@@H]1C 1.59%
CCNC(=O)C1(C)CCN(Cc2noc(-c3c(C)noc3C)n2)C1 (configuration not stated) 2.45%
O=C(NC1CCCCC1)N[C@H]1C=C[C@@H](CC(=O)N2CCOCC2)O[C@@H]1CO 15.7%
O=C(C[C@H]1C=C[C@H](NS(=O)(=O)c2ccccc2)[C@H](CO)O1)N1CCC(Cc2ccccc2)CC1 -16.4%
CCN(c1ccccc1)S(=O)(=O)c1ccc(OC)c(NC(=O)C2CCC2)c1 -14.6%
Cc1cccc(OCC(=O)NNC(=O)C2CCCCC2C(=O)O)c1 (configuration not stated) -36.8%
CN1CCN(CCOc2ccc(-c3ccccc3)cc2)CC1 -14.5%
c1ccc(-c2ccc(OCCN3CCOCC3)cc2)cc1 6.91%
Cc1cc(=O)oc2cc(OCCSCCN3CCCC3)ccc12 -9.74%
O=C(NCc1cc(C(F)(F)F)cc(C(F)(F)F)c1)C1CC(c2cccc(F)c2)=NO1 (configuration not stated) 1.22%
O=C(C[C@@H]1CC[C@H]2[C@@H](COC[C@@H](O)CN2C(=O)c2ccncc2)O1)NCc1ccc(-c2ccccc2)cc1 -12.4%
CCCC[C@@H]1CNC(=O)C(=O)N1CCCCC1CCCCC1 1.63%
CCC(=O)Nc1ccc2c(c1)C(=O)N(C)[C@@H]1CC[C@H](CC(=O)N[C@@H](C)c3ccccc3)O[C@@H]1CO2 30.3%
O=C(NCc1ccccc1F)[C@H]1N[C@H]2c3ccc(-c4ccccc4F)c(=O)n3C[C@H]2[C@@H]1CO 22.1%
O=C(NCCN1CCCC1)[C@H]1N[C@H]2c3ccc(-c4ccccc4)c(=O)n3C[C@H]2[C@@H]1CO 4.15%
O=C(c1cc(-c2ccccc2)n[nH]1)N1CCN(S(=O)(=O)c2ccccc2)CC1 8.57%
COCCn1nnnc1C(c1cc2cc(C)ccc2[nH]c1=O)N1CCN(C2CCCCC2)CC1 (configuration not stated) 9.44%
CCN(CC(=O)Nc1cc(Cl)ccc1-n1cncn1)Cc1nc2ccccc2c(=O)[nH]1 1.83%
CCN(CC(=O)Nc1c(F)cccc1F)C(=O)c1cccc(S(=O)(=O)NCc2ccccc2)c1 -0.434%
C[C@@H]1CN([C@H](C)CO)C(=O)Cc2cc(NC(=O)Cn3cnnn3)ccc2O[C@@H]1CN(C)Cc1ccc(C(=O)Nc2ccccc2N)cc1 21.3% [at 18 µM]
Cc1cnc(CN(C)C(=O)CC2C(=O)NCCN2Cc2cccc(F)c2F)[nH]1 (configuration not stated) 12.8%
CCCN1CCC(NC(=O)CC2C(=O)NCCN2Cc2cccc(OC)c2)CC1 (configuration not stated) 7.2%
